Among all 2,100 compounds or so, about 480 (23%) were called active. Inconclusive results (about 5%) are left out.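 Rule for the calls: active = fitted curve reaches 40% activation at or below the top valid concentration, in every replicate test; inconclusive = replicate tests disagree on the call; inactive = the rest, including activity in the opposite direction.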 These entries were drawn from the full list. Measured potencies and affinities stand elsewhere.
Assay: PGC1a acetylation increase, cellular AlphaLISA – cell-based, cherry-picked samples, set 6, dose response (AID 720513);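 note: cells made to overexpress flag tagged PGC1a plus GCN5 acetyltransferase by viral infection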
Conditions: U2OS PGC1a acetylation AlphaLISA, overnight, 0 = neutral, -100 = inhibitor control; series mostly up to 19.5 µM

outcome, inactive:
CC(=O)N(C)C[C@@H]1Oc2cc(-c3ccc(F)cc3)ccc2S(=O)(=O)N([C@H](C)CO)C[C@H]1C, C[C@@H]1CN([C@@H](C)CO)C(=O)c2cccc(NC(=O)C3CCCCC3)c2O[C@@H]1CN(C)CC1CCCCC1, COc1cc(NC(=O)c2[nH]cnc2C(N)=O)cc(C(=O)Nc2cccc(C(F)(F)F)c2)c1, O=C(Nc1cccc(Cl)c1)c1cncn1-c1ccc(F)cc1, COc1cnc(-c2ccccn2)nc1Sc1ccc(C)cc1, CCOC(=O)C1(Cc2cccc(Cl)c2)CCCN(C(=O)c2cccnc2)C1 (stereo unspecified), C[C@H]1CN([C@@H](C)CO)C(=O)c2cc(C#Cc3ccc(F)cc3)cnc2O[C@@H]1CN(C)C(=O)Nc1ccc(F)cc1, C[C@@H]1CN([C@@H](C)CO)C(=O)c2cc(NS(C)(=O)=O)ccc2O[C@@H](C)CCCCO[C@H]1CN(C)C(=O)Nc1ccc(F)cc1, C[C@@H]1CN([C@H](C)CO)C(=O)c2cccc(NC(=O)c3nc4ccccc4s3)c2O[C@@H]1CN(C)C(=O)Nc1ccc(F)cc1, C[C@H]1CCCCO[C@@H](CN(C)C(=O)c2ccccc2)[C@@H](C)CN([C@@H](C)CO)C(=O)c2cc(NC(=O)Nc3ccc(F)cc3)ccc2O1, C[C@H]1CN([C@@H](C)CO)C(=O)c2cc(-c3cncnc3)cnc2O[C@@H]1CN(C)C(=O)c1cccc(F)c1, C[C@H]1CN([C@@H](C)CO)C(=O)CCCn2nncc2CO[C@@H]1CN(C)C(=O)c1ccc(N2CCN(C)CC2)cc1, CCOC(=O)CN1C(=N)N(c2nc(NC(C)C)nc(OC)n2)CC1=O, CC1CCc2sc(C(=O)Nc3nnc(SCc4ccc(F)cc4)s3)cc2C1 (stereo unspecified), CCc1ccc(-c2cn3nc(-c4ccccc4)cnc3n2)cc1, COCC(=O)Nc1ccc2c(c1)OC[C@H](C)N(C(=O)c1ccccc1F)C[C@H](C)[C@H](OC)CN(C)C2=O, OC[C@@H]1[C@H](c2ccc(/C=C/c3ccccc3)cc2)[C@H]2CN(CCC(F)(F)F)CCCCN12, CCCCOc1ccc(CNC(=O)NS(=O)(=O)c2ccc(OCC(C)C)cc2)cc1, CC(C)C#Cc1ccc2c(c1)O[C@@H](CN(C)Cc1ccccc1)[C@@H](C)CN([C@@H](C)CO)S2(=O)=O, COc1ccc(-c2nc3ccccc3c(=O)o2)cc1OC, COc1ccc(-c2cc(C(=O)O)[nH]n2)cc1OC, Cc1ccc(C(=O)N2CCN(c3ncccn3)CC2)cc1, O=C(Nc1ccc(N2CCN(Cc3ccccc3F)CC2)cc1)c1ccc([N+](=O)[O-])o1, N#Cc1cc(Oc2cccc3cccnc23)c(-n2nnc3ccccc32)cc1C#N, O=C1CN(S(=O)(=O)Cc2ccccc2)C[C@@H]2[C@@H](c3ccc(C#Cc4cccc(F)c4)cc3)[C@@H](CO)N12, COC(=O)c1ccc(OC)c(OC2CCCC2)c1, N#Cc1ccc(-c2ccc([C@@H]3[C@H]4CNC[C@@H]3N4Cc3ccc4c(c3)OCO4)cc2)cc1, O=C(Cc1cccnc1)N1CC(=O)N2[C@H](CO)[C@@H](c3ccc(C#CC4CCCCC4)cc3)[C@H]2C1, CCN(CC)C1CC(=O)N(c2ccc(Br)cc2)C1=O (stereo unspecified), O=C(c1cc([N+](=O)[O-])ccc1N1CCCC1)N1CCCC1, COC(=O)c1cc(C(=O)N2CCN(c3cccc(Cl)c3)CC2)cc([N+](=O)[O-])c1, COc1cccc(NC(=O)N2CCN(c3cccc(C)c3)C(C)C2)c1 (stereo unspecified), COC(=O)[C@]1(Cc2ccccc2)N=C(c2ccc(OCCCO)cc2)O[C@@H]1c1ccccc1, O=C(c1cccc(Cl)c1)N1CCN(c2ccc(N3CCOCC3)nn2)CC1, CCN1C(C#N)=C(C#N)N=C(C)CC1(C)C, CC1(C(=O)Nc2cccc(C#N)c2)CCN1C(=O)CCc1ccccc1 (stereo unspecified), O=C1C=CCCN1S(=O)(=O)/C=C/c1ccccc1, COc1cc(CN2C[C@@H]3N[C@H](C2)C3c2ccc(/C=C/c3ccccc3)cc2)cc(OC)c1 (stereo partly specified), CO[C@H]1CN(C)C(=O)c2ccc(NC(=O)Nc3ccccc3F)cc2OC[C@@H](C)NC[C@@H]1C, CC(=O)N(C1=C(N2CCOCC2)C(=O)c2ccccc2C1=O)c1ccc(C(=O)O)cc1, Cc1cc(C)c(C#N)c(SCC(=O)Nc2nnc(-c3ccccc3)s2)n1, N#Cc1ccsc1NC(=O)CSc1nnc(NC2CC2)s1, Cc1ccc2nc(C)cc(OCC(=O)O)c2c1, C[C@@H]1CN([C@H](C)CO)C(=O)c2cc(C#CC3CC3)cnc2O[C@H]1CN(C)C(=O)Nc1ccc(F)cc1, Cc1[nH]c2ccc(C(C)C)cc2c1CC(=O)O, CC(C)(C)c1ccc(OCCSc2nc3ccccc3n2CC(=O)O)cc1, CC(C)(C)c1ccc(C(=O)NCCN2CCOCC2)cc1, COc1ccc2c(c1)c1nc3ccccc3nc1n2CC(=O)OC(C)C, O=C(Nc1ccc(CN2CCOCC2)cc1)c1ccc(F)cc1, N=c1n(Cc2ccccc2)c2ccccc2n1CC(O)COc1ccc(Cl)cc1Cl (stereo unspecified), Cc1nnc(SCC(=O)N2CCC(c3noc4ccc(F)cc34)CC2)s1, CS(=O)c1nc(-c2ccc(Br)cc2)cc(-c2ccccc2)c1C#N (stereo unspecified), CN(C)CCCNc1cc(-c2ccccc2)nc2cc(-c3cccc(F)c3)nn12, C=CCn1c(C)cc(C(=O)Cn2ncc(Cl)c(Cl)c2=O)c1C, Cc1cc(C)c(S(=O)(=O)NCC2CCC(C(=O)NCc3ccc4c(c3)OCO4)CC2)c(C)c1 (stereo unspecified), Cc1noc(C)c1S(=O)(=O)Nc1ccc2c(c1)C(=O)N([C@H](C)CO)C[C@@H](C)[C@H](CN(C)Cc1ccc(C(F)(F)F)cc1)O2, O=c1oc(-c2ccccc2)nc2sc3c(c12)CCC3, CCOC(=O)c1c(C)n(C)c2cc(Br)c(O)c(O)c12, CCOC(=O)c1c2c(n(C)c1C)C(=O)C(=O)c1ccc(Br)cc1-2, O=C(Nc1ccc2c(c1)OCO2)N[C@H]1CC[C@H](CCNC(=O)C2CCC2)O[C@@H]1CO, CCOC(=O)c1c(NC(=O)c2c(Br)cnn2CC)sc(C)c1C, CCOC(=O)c1c(NC(=O)/C=C/C(=O)O)sc(C)c1-c1ccc(C(C)(C)C)cc1, CN1CCc2c(sc3c2c(NCc2ccco2)nc2nnnn23)C1, O=C(Cc1cccc(NC(=O)C2CCCN(C(=O)c3ccccc3)C2)c1)Nc1cccc(C(=O)N2CCOCC2)c1 (stereo unspecified), CCn1cnc2cc(NCc3ccc(N(C)C)cc3)ccc21, O=C(Cc1cccc(NC(=O)C2CCN(C(=O)c3ccccc3)CC2)c1)Nc1cccc(C(=O)N2CCCCC2)c1, COc1ccc(C(=O)Nc2cc(Cl)ccc2-n2cncn2)c(OC)c1OC, Cc1noc(/C=C/N(C)C)c1S(=O)(=O)N(C)CC(=O)NC1CCCCC1, CCC(=O)N1C[C@H](C)[C@H](OC)CN(C)C(=O)c2cc(NC(=O)c3cnccn3)ccc2OC[C@@H]1C, O=C(c1ccccc1-c1ccccc1)N1CCN(c2ccccn2)CC1, Cc1nc2ncnn2c(C)c1CCC(=O)N1CCN(c2ccccn2)CC1, COc1ccc(CCNC(=O)C2CCN(C(=O)c3ccc(F)cc3)CC2)cc1OC, COc1cccc(CNC(=O)C(=O)NCCC2CCCCN2S(=O)(=O)c2ccc(C)cc2)c1 (stereo unspecified), Cc1ccc(S(=O)(=O)N2CCCC2CNC(=O)c2ccc(F)c(F)c2)cc1 (stereo unspecified), COc1ccc2nc(N3CCCC(C(=O)NCCCN4CCN(C)CC4)C3)sc2c1 (stereo unspecified), Nc1cc2ccncc2c2ccccc12, Cc1cc(Sc2nnc(N)s2)c2ccccc2n1, O=c1c2cccnc2n(-c2ccccc2)n1Cc1ccc(Cl)cc1, O=C(Nc1ccc(-c2cn3c(n2)SCC3)cc1)c1ccc2ccccc2n1, COc1ccc(C(=O)Nc2cccc(NC(=O)c3ccc(OC)c(OC)c3)n2)cc1OC, CCN(CC(=O)Nc1ccccc1OC)C(=O)C1CCC1, CCc1c(C(=O)NC2CCCCC2)[nH]c(C)c1C(C)=O, CCn1c(C(=O)NC2CCC(C)CC2)cc2sccc21 (stereo unspecified), CN(Cc1c(F)cccc1Cl)C(=O)CNC(=O)c1sc2ccccc2c1Cl, CN(Cc1c(F)cccc1Cl)c1nnnn1-c1ccccc1, CN(c1cc2c(c3c1ccn3C)C1CCC2C1)C1CCCCC1 (stereo unspecified), CCN(CC)CCNc1nc(-c2ccc(OC)cc2)c(-c2ccc(OC)cc2)s1, CCCCNC(=O)C1CCN(Cc2ccccn2)CC1, CC1(Cc2cc(Cl)ccc2C(F)(F)F)C(=O)Nc2ccc(S(=O)(=O)NC3CCCCC3)cc21 (stereo unspecified), O=S(=O)(/C(=C\c1ccc(C(F)(F)F)cc1)c1nc2ccccc2[nH]1)c1ccccc1, N#C/C(=C(/O)c1cc2ccccc2o1)c1nc2ccccc2s1, CC(=O)Nc1cc(OC(C)=O)c2nonc2c1OC(C)=O, Cc1ccccc1CSc1nnc(-c2ccco2)n1Cc1ccco1, COCC(=O)Nc1ccc2c(c1)OC[C@@H](C)N(CCc1ccccc1)C[C@H](C)[C@@H](OC)CN(C)C2=O, Cc1cccc(-n2c(=O)cc(N3CCN(c4ccc(F)cc4)CC3)[nH]c2=O)c1, CC(C)c1nnc(NC(=O)CCS(=O)(=O)c2nc(-c3cccs3)cc(C(F)(F)F)n2)s1

Reference: PubChem BioAssay AID720513 (Broad Institute, 2013)
